Data taken from PubChem BioAssay AID1159580 (chemical genetic matrix, 2015).
Values joined by “and” are separate entries in the source; they are usually repeats but may differ in a detail not shown here. Equal entries are not always repeated. Among all 5,500 compounds or so, about 2,000 (36%) were called active. Roughly 18% stayed inconclusive and do not appear here. Rule as the data show it: active = normalized growth mostly below about 0.91 (no sharp cut-off); inconclusive = no clear call, values can overlap the other calls; inactive = mostly above about 0.92. This is one part of the list.

Assay: chemical genetic growth profiling, strain panel (AID 1159580);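 also: tested at 20 µM; growth read once vehicle control cultures reached saturation at 30 °C; 1 = growth at the plate median or of vehicle wells; lower values mean less growth of the strain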
Settings: S. cerevisiae deletion strains, growth OD

Measured: normalized growth

COc1ccc2c(c1)[C@]13CCCC[C@H]1[C@H](C2)N(C)CC3
inactive: locus YAL021C, strain ccr4, stronger effect = lower value 0.94 | locus YAL026C, strain drs2, stronger effect = lower value 1 | locus YAL030W, strain snc1, stronger effect = lower value 0.971 | locus YBL061C, strain skt5, stronger effect = lower value 0.981 | locus YBR009C, strain hhf1, stronger effect = lower value 0.988 | locus YBR021W, strain FUR4, stronger effect = lower value 1.01 | locus YBR023C, strain chs3, stronger effect = lower value 0.99 | locus YBR171W, strain sec66, stronger effect = lower value 0.933 | locus YBR229C, strain ROT2, stronger effect = lower value 1.01 | locus YBR231C, strain swc5, stronger effect = lower value 0.937 | locus YBR279W, strain paf1, stronger effect = lower value 0.998 | locus YCL011C, strain gbp2, stronger effect = lower value 0.991 | locus YCL016C, strain dcc1, stronger effect = lower value 1.03 | locus YCL029C, strain bik1, stronger effect = lower value 0.988 | locus YCL061C, strain MRC1, stronger effect = lower value 0.968 | locus YCL069W, strain vba3, stronger effect = lower value 0.995 | locus YCR088W, strain abp1, stronger effect = lower value 0.952 | locus YDL005C, strain med2, stronger effect = lower value 0.97 | locus YDL035C, strain GPR1, stronger effect = lower value 1.04 | locus YDL040C, strain nat1, stronger effect = lower value 0.962 | locus YDL074C, strain BRE1, stronger effect = lower value 0.993 | locus YDL101C, strain DUN1, stronger effect = lower value 1 | locus YDL134C, strain PPH21, stronger effect = lower value 1.03 | locus YDL185W, strain tfp1, stronger effect = lower value 0.989 | locus YDL192W, strain arf1, stronger effect = lower value 0.995 | locus YDR001C, strain nth1, stronger effect = lower value 0.951 | locus YDR069C, strain doa4, stronger effect = lower value 0.943 | locus YDR101C, strain arx1, stronger effect = lower value 0.999 | locus YDR137W, strain rgp1, stronger effect = lower value 0.999 | locus YDR150W, strain NUM1, stronger effect = lower value 1.01 | locus YDR159W, strain sac3, stronger effect = lower value 0.955 | locus YDR162C, strain NBP2, stronger effect = lower value 1.01 | locus YDR195W, strain ref2 0.926 | locus YDR297W, strain sur2, stronger effect = lower value 0.98 | locus YDR318W, strain mcm21, stronger effect = lower value 0.988 | locus YDR334W, strain swr1, stronger effect = lower value 0.909 | locus YDR335W, strain msn5, stronger effect = lower value 0.949 | locus YDR388W, stronger effect = lower value 0.993 | locus YDR392W, strain spt3, stronger effect = lower value 1.03 | locus YDR502C, strain sam2, stronger effect = lower value 0.992 | locus YEL003W, strain gim4, stronger effect = lower value 0.966 | locus YEL037C, strain rad23, stronger effect = lower value 0.975 | locus YEL061C, strain CIN8 (second series), stronger effect = lower value 0.96 | locus YEL061C, strain CIN8, stronger effect = lower value 1.01 | locus YER015W, strain faa2, stronger effect = lower value 0.961 | locus YER016W, strain bim1, stronger effect = lower value 1 | locus YER110C, stronger effect = lower value 0.996 | locus YER111C, strain swi4, stronger effect = lower value 0.978 | locus YER155C, strain BEM2 (second series), stronger effect = lower value 0.886 | locus YER155C, strain BEM2, stronger effect = lower value 1 | locus YER167W, strain BCK2, stronger effect = lower value 1.01 | locus YFR010W, strain ubp6, stronger effect = lower value 0.95 | locus YGL078C, strain dbp3, stronger effect = lower value 0.993 | locus YGL086W, strain mad1, stronger effect = lower value 0.993 | locus YGL167C, strain pmr1, stronger effect = lower value 0.946 | locus YGL173C, strain kem1, stronger effect = lower value 1 | locus YGL227W, strain vid30, stronger effect = lower value 0.965 | locus YGL240W, strain doc1, stronger effect = lower value 0.948 | locus YGL248W, strain PDE1, stronger effect = lower value 0.995 | locus YGL253W, strain hxk2, stronger effect = lower value 0.998 | locus YGR078C, strain PAC10, stronger effect = lower value 0.996 | locus YGR135W, strain pre9, stronger effect = lower value 0.964 | locus YGR229C, strain SMI1, stronger effect = lower value 1.02 | locus YGR252W, strain gcn5, stronger effect = lower value 0.973 | locus YHR013C, strain ard1, stronger effect = lower value 0.991 | locus YHR027C, strain rpn1, stronger effect = lower value 0.985 | locus YHR030C, strain SLT2, stronger effect = lower value 1.01 and 1.03 | locus YHR079C, strain IRE1 (second series), stronger effect = lower value 0.984 | locus YHR079C, strain IRE1, stronger effect = lower value 1.03 | locus YHR094C, strain hxt1, stronger effect = lower value 0.987 | locus YHR129C, strain ARP1, stronger effect = lower value 1.01 | locus YHR142W, strain chs7, stronger effect = lower value 0.987 | locus YHR200W, strain rpn10, stronger effect = lower value 0.996 | locus YIL066C, strain RNR3, stronger effect = lower value 1.01 | locus YIL073C, strain SPO22, stronger effect = lower value 0.976 | locus YIL125W, strain kgd1, stronger effect = lower value 0.987 | locus YIR030C, strain dcg1, stronger effect = lower value 0.999 | locus YJL092W, strain hpr5, stronger effect = lower value 0.962 | locus YJL095W, strain BCK1 (second series), stronger effect = lower value 0.978 | locus YJL095W, strain BCK1, stronger effect = lower value 0.966 and 1.04 | locus YJL115W, strain asf1, stronger effect = lower value 0.95 | locus YJL129C, strain trk1, stronger effect = lower value 0.932 | locus YJL134W, strain LCB3, stronger effect = lower value 0.999 | locus YJL154C, strain vps35, stronger effect = lower value 0.954 | locus YJL164C, strain tpk1, stronger effect = lower value 1.02 | locus YJL166W, strain qcr8, stronger effect = lower value 0.929 | locus YJL168C, strain set2, stronger effect = lower value 0.99 | locus YJL187C, strain SWE1 (second series), stronger effect = lower value 0.994 | locus YJR043C, strain POL32, stronger effect = lower value 1.04 | locus YJR066W, strain TOR1, stronger effect = lower value 0.984 | locus YJR075W, strain HOC1, stronger effect = lower value 0.983 | locus YKL009W, strain mrt4, stronger effect = lower value 0.99 | locus YKL068W, stronger effect = lower value 0.993 | locus YKL085W, strain MDH1 (second series), stronger effect = lower value 0.984 | locus YKL085W, strain MDH1, stronger effect = lower value 0.984 | locus YKL160W, strain elf1, stronger effect = lower value 0.97 | locus YKR001C, strain vps1, stronger effect = lower value 0.997 | locus YKR026C, strain gcn3, stronger effect = lower value 0.966 | locus YKR091W, strain srl3, stronger effect = lower value 0.966 | locus YLL001W, strain dnm1, stronger effect = lower value 0.926 | locus YLL026W, stronger effect = lower value 0.986 | locus YLL041C, strain sdh2, stronger effect = lower value 0.97 | locus YLR027C, strain aat2, stronger effect = lower value 0.966 | locus YLR039C, strain RIC1, stronger effect = lower value 1.1 | locus YLR058C, strain SHM2, stronger effect = lower value 0.996 | locus YLR102C, strain apc9, stronger effect = lower value 0.976 | locus YLR113W, strain HOG1, stronger effect = lower value 1.05 | locus YLR221C, strain rsa3, stronger effect = lower value 1.01 | locus YLR258W, strain gsy2, stronger effect = lower value 0.997 | locus YLR262C, strain YPT6 (second series), stronger effect = lower value 0.954 | locus YLR262C, strain YPT6, stronger effect = lower value 1.08 | locus YLR268W, strain sec22, stronger effect = lower value 0.988 | locus YLR320W, strain mms22, stronger effect = lower value 1 | locus YLR330W, strain CHS5, stronger effect = lower value 1.01 | locus YLR342W, strain FKS1 (second series), stronger effect = lower value 0.997 | locus YLR342W, strain FKS1, stronger effect = lower value 0.946 | locus YLR357W, strain rsc2, stronger effect = lower value 0.958 | locus YLR370C, strain arc18, stronger effect = lower value 0.989 | locus YLR371W, strain rom2, stronger effect = lower value 0.993 | locus YLR384C, strain iki3, stronger effect = lower value 0.956 | locus YLR418C, strain cdc73, stronger effect = lower value 0.957 | locus YML016C, strain PPZ1, stronger effect = lower value 1.01 | locus YML032C, strain rad52, stronger effect = lower value 0.997 | locus YML120C, strain ndi1, stronger effect = lower value 0.973 | locus YML124C, strain tub3, stronger effect = lower value 0.997 | locus YMR058W, strain fet3, stronger effect = lower value 0.974 | locus YMR078C, strain ctf18, stronger effect = lower value 0.982 | locus YMR125W, strain sto1, stronger effect = lower value 0.917 | locus YMR129W, stronger effect = lower value 0.985 | locus YMR205C, strain PFK2, stronger effect = lower value 0.953 | locus YMR223W, strain ubp8, stronger effect = lower value 0.965 | locus YMR231W, strain pep5, stronger effect = lower value 0.965 | locus YMR307W, strain GAS1, stronger effect = lower value 1.09 | locus YNL067W, strain RPL9B, stronger effect = lower value 0.99 | locus YNL071W, strain lat1, stronger effect = lower value 0.982 | locus YNL153C, strain GIM3, stronger effect = lower value 0.981 | locus YNL183C, strain NPR1, stronger effect = lower value 0.997 | locus YNL209W, strain ssb2, stronger effect = lower value 0.99 | locus YNL233W, strain BNI4, stronger effect = lower value 0.982 | locus YNL248C, strain rpa49, stronger effect = lower value 0.987 | locus YNL250W, strain rad50, stronger effect = lower value 1.01 | locus YNL271C, strain bni1, stronger effect = lower value 0.994 | locus YNL298W, strain CLA4, stronger effect = lower value 0.991 | locus YNL307C, strain MCK1, stronger effect = lower value 0.979 | locus YNL322C, strain KRE1 (second series), stronger effect = lower value 0.93 | locus YNR049C, strain mso1, stronger effect = lower value 0.976 | locus YNR052C, strain pop2, stronger effect = lower value 0.992 | locus YOL012C, strain htz1 0.734 | locus YOL147C, strain pex11, stronger effect = lower value 0.989 | locus YOR001W, strain rrp6, stronger effect = lower value 0.953 | locus YOR061W, strain CKA2, stronger effect = lower value 1.02 | locus YOR069W, strain VPS5, stronger effect = lower value 1.01 | locus YOR070C, strain gyp1, stronger effect = lower value 0.987 | locus YOR080W, strain dia2, stronger effect = lower value 0.945 | locus YOR083W, strain WHI5, stronger effect = lower value 0.947 | locus YOR106W, strain vam3, stronger effect = lower value 0.939 | locus YOR136W, strain idh2, stronger effect = lower value 0.99 | locus YOR144C, strain elg1, stronger effect = lower value 0.99 | locus YOR184W, strain ser1, stronger effect = lower value 0.99 | locus YOR231W, strain MKK1, stronger effect = lower value 1.04 | locus YOR265W, strain rbl2, stronger effect = lower value 0.967 | locus YOR270C, strain vph1, stronger effect = lower value 0.966 | locus YOR290C, strain snf2, stronger effect = lower value 1.01 | locus YOR316C, strain cot1, stronger effect = lower value 0.991 | locus YPL051W, strain arl3, stronger effect = lower value 0.985 | locus YPL078C, strain atp4, stronger effect = lower value 0.933 | locus YPL106C, strain sse1, stronger effect = lower value 0.944 | locus YPL240C, strain hsp82, stronger effect = lower value 0.967 | locus YPL256C, strain CLN2, stronger effect = lower value 1.03 | locus YPR119W, strain clb2, stronger effect = lower value 0.981 | locus YPR141C, strain kar3, stronger effect = lower value 0.98 | locus YPR163C, strain tif3, stronger effect = lower value 1 | locus YPR167C, strain met16, stronger effect = lower value 0.987 | strain wtn01, stronger effect = lower value 0.986
